High-throughput results as filed in PubChem BioAssay.
Lassa entry inh – qHTS for Inhibitors of binding or entry into cells for Lassa Virus; 300,000 compounds, 1.2% hits; Potency, µM (series often up to 37.9 µM), actives largely listed as inhibitors; Lassa virus pseudotype entry inhibition, cell reporter; calls by dose curve; tested in HEK293 cells; also: nearly all actives have a fitted effect of over 50% in size
RE007 growth inh – qHTS Assay for Inhibitors of the HIV-1 protein Vpr; S. pombe RE007 Vpr strain, BacTiter-Glo ATP luminescence, 24 h; Potency, µM (highest dose often 92.2 µM), most hits filed as inhibitors; 360,000 compounds, 0.21% hits; active = well fitted falling curve with a large enough effect; inconclusive = small, poorly fitted or top-dose-only effect; inactive = no such curve, though single readings can be large or run the other way; also: nearly all actives have a fitted effect of over 50% in size
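Fission yeast RE007 carrying one integrated HIV-1 vpr copy, seeded at OD 0.01 in PMG+AL medium with 23 nL pinned compound. Grown 24 h at 30 degrees; viability read by BacTiter-Glo luminescence after 5 min.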
FMDV inh – High Throughput Screening for Foot and Mouth Disease Virus Antivirals; FMDV antiviral cell-based qHTS; Potency, µM (doses to about 57.9 µM), hits mostly inhibitors; 410,000 compounds, 1.2% hits; AID 1159524, 2015; calls by dose curve; tested in HEK293T cells; also: read-out not given here; nearly all actives have a fitted effect of over 45% in size
HCV inhibitor – qHTS Assay for Inhibitors of Hepatitis C Virus (HCV) | Huh7.5.1 HCVcc-Cre infection, luciferase reporter, 44 h | Potency, µM (top dose mostly 41.8 µM), hits mostly inhibitors | 340,000 compounds, 3.4% hits
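Whole-lifecycle infectious HCVcc-Cre system; cells 1,000/well, compound then virus (~0.5 moi) added 4 h after plating, 44 h culture. Luciferase read 15 sec following 15 min substrate incubation, room temp.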
Sm TGR inh – qHTS Assay for the Inhibitors of Schistosoma Mansoni Peroxiredoxins; Schistosoma mansoni thioredoxin glutathione reductase (TGR), Q962Y6; purified TGR, DTNB reduction, TNB absorbance 405 nm; Potency, µM (top dose mostly 114 µM), hits mostly inhibitors; 360,000 compounds, 3% hits; also: nearly all actives have a fitted effect of over 60% in size
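TGR 20 nM + NADPH 100 uM (dispensed conc.), cpd preinc 15 min RT; start with NADPH (500 uM addition) then DTNB (15 mM addition). Kinetic TNB absorbance, 405 nm filter. Four-parameter Hill fit across titration.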
MARV entry inh – qHTS for inhibitors of binding or entry into cells for Marburg Virus; Marburg virus pseudotyped entry inhibition, cell reporter; Potency, µM (series often up to 37.8 µM), usual class: inhibitors; 300,000 compounds, 1.8% hits; calls by dose curve; tested in HEK293 cells
A number is an active result. Compounds with a hit are over-represented: about 7.2% of the library has one in this group of screens. Unless noted, calls follow the shape of the dose curve; as a rule, active = well fitted curve in the direction sought with a large enough effect; inconclusive = small, poorly fitted or top-dose-only effect, or another doubt; inactive = no such curve, though single readings can be large; an effect the other way counts as inactive or inconclusive.

How did Cn1cccc1-c1cc(C(=O)N/N=C/c2cc(Br)ccc2O)[nH]n1 do in these assays?
Lassa entry inh: inconclusive; RE007 growth inh: inactive; FMDV inh: inactive; HCV inhibitor: 5µM; Sm TGR inh: inactive; MARV entry inh: inconclusive

How did Cc1c(CN(C)C(=O)CSc2nc(-c3ccco3)cc(C(F)(F)F)n2)cnn1C do in these assays?
Lassa entry inh: inactive; RE007 growth inh: inactive; HCV inhibitor: inactive; Sm TGR inh: inactive; MARV entry inh: inactive

What do the screens show for `COc1ccc(NC(=O)c2cc(-c3cccc(OC)c3)on2)cc1`?
Lassa entry inh: inconclusive; RE007 growth inh: inactive; FMDV inh: inactive; HCV inhibitor: inactive; Sm TGR inh: inactive; MARV entry inh: inactive

Results for O=C(OCc1nc2ccc(Cl)cc2n1CCO)c1ccc(O)cc1 ?
Lassa entry inh: inactive; RE007 growth inh: inactive; FMDV inh: inactive; HCV inhibitor: inactive; Sm TGR inh: inactive; MARV entry inh: inactive

Results for COc1cc(OC)c(Nc2c3c(nc4nc(-c5cccs5)nn24)CCCC3)cc1Cl ?
Lassa entry inh: inconclusive; FMDV inh: inconclusive; Sm TGR inh: inactive

How did O=C(Nc1ccc(N2CCOCC2)cc1)c1ccc(Cl)c(S(=O)(=O)N2CCCC2)c1 do in these assays?
RE007 growth inh: inactive; FMDV inh: inconclusive; HCV inhibitor: 6.3µM; Sm TGR inh: inactive

Results for O=C(Nc1ccccc1)C1=C(N2CCOCC2)/C(=C/c2cccnc2)CC1 ?
Lassa entry inh: inactive; RE007 growth inh: inconclusive; HCV inhibitor: inactive; Sm TGR inh: inactive; MARV entry inh: inactive

How did COc1ccc2c(CCN)c[nH]c2c1 do in these assays?
Lassa entry inh: inactive; RE007 growth inh: inactive; FMDV inh: inactive; HCV inhibitor: inactive; Sm TGR inh: inactive; MARV entry inh: inactive

How did O=C(CCc1nnc(Cc2ccc3c(c2)OCO3)o1)NC(c1ccccn1)C(F)(F)F (stereo unspecified) do in these assays?
RE007 growth inh: inactive; FMDV inh: inactive; HCV inhibitor: inactive; Sm TGR inh: 32µM

How did O=C(c1ccccc1)c1cc(F)c(N2CCOCC2)cc1Cl do in these assays?
Lassa entry inh: inactive; RE007 growth inh: 40µM; FMDV inh: inactive; HCV inhibitor: inactive; Sm TGR inh: inactive; MARV entry inh: inconclusive

How did Cc1cc(C)n2c(Nc3ccc4c(c3)OCCO4)c(-c3ccco3)nc2n1 do in these assays?
Sm TGR inh: inactive; MARV entry inh: inactive

How did COc1ccc(C(=O)Nc2nc3n(n2)C(c2ccc(Cl)cc2)C=C(c2ccccc2)N3)cc1OC (stereo unspecified) do in these assays?
Lassa entry inh: inactive; FMDV inh: inconclusive; Sm TGR inh: 22µM; MARV entry inh: inconclusive

How did CCC(C)Nc1c2c(nc3c(-c4ccccc4)c(C)nn13)CCC2 (stereo unspecified) do in these assays?
Lassa entry inh: inactive; RE007 growth inh: inactive; FMDV inh: inconclusive; HCV inhibitor: 2.2µM; Sm TGR inh: inactive; MARV entry inh: inactive

What do the screens show for `CCOC(=O)c1c(NC(=O)C(C)Sc2cn(CCNC(=O)c3ccc(OC)cc3)c3ccccc23)sc2c1CCC2` (stereo unspecified)?
Lassa entry inh: inactive; FMDV inh: inactive; Sm TGR inh: inactive; MARV entry inh: inconclusive

How did C=CCNc1nc2c(c(=O)n(C)c(=O)n2C)n1CCCCCC do in these assays?
Lassa entry inh: inactive; RE007 growth inh: inactive; FMDV inh: 14µM; HCV inhibitor: inconclusive; Sm TGR inh: inactive; MARV entry inh: inconclusive

What do the screens show for `Cc1nc(N)sc1-c1csc(Nc2ccc(S(N)(=O)=O)cc2)n1`?
RE007 growth inh: inactive; FMDV inh: inactive; HCV inhibitor: 10µM; Sm TGR inh: inactive

How did CCN(C(=O)c1cc2c(s1)-c1ccccc1S(=O)(=O)C2)c1cc(OC)ccc1OC do in these assays?
RE007 growth inh: inactive; FMDV inh: inactive; HCV inhibitor: 10µM; Sm TGR inh: inactive

What do the screens show for `N#CC(C(=O)C1=C(Cl)CCCC1)=C1SCCCS1`?
MARV entry inh: inactive

What do the screens show for `CCCCN1C(=O)/C(=C/C=C/c2ccco2)C(=O)NC1=S`?
Lassa entry inh: inactive; RE007 growth inh: inactive; FMDV inh: inactive; HCV inhibitor: inactive; Sm TGR inh: 4.5µM; MARV entry inh: inactive

How did N=c1ccn(Cc2cccc(Cl)c2)cc1 do in these assays?
Lassa entry inh: inconclusive; RE007 growth inh: inactive; FMDV inh: inconclusive; HCV inhibitor: 2.5µM; Sm TGR inh: inactive; MARV entry inh: inconclusive

How did CCCC(=O)N1CCN(c2ccc(NC(=O)c3cc4ccccc4o3)cc2Cl)CC1 do in these assays?
Lassa entry inh: 16µM; RE007 growth inh: inactive; FMDV inh: 4.5µM; HCV inhibitor: 2.2µM; Sm TGR inh: inactive; MARV entry inh: inconclusive

Results for COc1ccc(C2=NNC(=Nc3cc(S(=O)(=O)N(C)C)ccc3C)SC2)c(OC)c1 ?
RE007 growth inh: inactive; FMDV inh: inconclusive; HCV inhibitor: 12.6µM; Sm TGR inh: inactive

How did CCn1c(O)c(/C=N/N=C2CCCCC2)c2cc(C3=NNC(=O)CC3)ccc21 do in these assays?
Lassa entry inh: inactive; RE007 growth inh: inactive; FMDV inh: inactive; HCV inhibitor: inconclusive; Sm TGR inh: 39.8µM; MARV entry inh: inactive

How did COc1ccccc1NC(=S)N(Cc1ccco1)Cc1cc2cc(C)cc(C)c2[nH]c1=O do in these assays?
Lassa entry inh: inconclusive; RE007 growth inh: inactive; FMDV inh: inactive; HCV inhibitor: inconclusive; Sm TGR inh: inactive; MARV entry inh: inconclusive

How did Cc1ccccc1N(C(=O)c1snc(C(N)=O)c1N)C(C(=O)NC1CCCCC1)c1ccc(O)cc1 (stereo unspecified) do in these assays?
Lassa entry inh: 11.2µM; RE007 growth inh: inactive; FMDV inh: inactive; HCV inhibitor: 10µM; Sm TGR inh: inactive; MARV entry inh: inconclusive

How did COc1ccc(N(C(=O)c2cc(OC)c(OC)c(OC)c2)S(=O)(=O)c2ccc(C)cc2)cc1 do in these assays?
Lassa entry inh: inconclusive; FMDV inh: inactive; Sm TGR inh: inactive

How did COc1ccc(S(=O)(=O)N2CCCN(CCC(=O)Nc3cccc(C(F)(F)F)c3)CC2)cc1 do in these assays?
Lassa entry inh: inconclusive; RE007 growth inh: inactive; FMDV inh: inconclusive; HCV inhibitor: inactive; Sm TGR inh: inactive; MARV entry inh: inactive

What do the screens show for `CC(C)(C)N1C(=O)c2ccc(C(=O)NCc3ccco3)cc2C1=O`?
Lassa entry inh: inactive; RE007 growth inh: inactive; FMDV inh: inactive; HCV inhibitor: inactive; Sm TGR inh: 25µM; MARV entry inh: inactive
